Our source for the composite z-score and z-score values is PubChem BioAssay.

The nature of assay [1]: small molecules captured by biotinylated probe aFSTL3 – biochemical, small-molecule microarray, fluorescence 635/667, stem cell growth factor project, primary screen (AID 1064).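 Further: measures binding of the biotinylated anti-FSTL3 antibody to printed compounds.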 As to conditions: higher = more signal.
A short description of assay [2]: binders from COS7 lysate, DM2A8 probe, primary screen, torsin A project, cell lysate, small-molecule microarray, fluorescence 635/667 (AID 1065). As to conditions: higher = more signal, COS7 lysate expressing mutant human TOR1A.
Assay [3] in a line: small molecules captured by biotinylated probe aFGF2 – biochemical, small-molecule microarray, fluorescence 635/667, stem cell growth factor project, primary screen (AID 1067).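 Further: measures binding of biotinylated aFGF2 protein to printed compounds on slides; z-score merges feature fluorescence and signal-to-noise across triplicate slides.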 As to conditions: higher = more signal.
Assay [4] can be described thus: small molecules captured by biotinylated probe aFGF10 – biochemical, small-molecule microarray, fluorescence 635/667, stem cell growth factor project, primary screen (AID 1071).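 Further: score merges 667 nm spot intensity and signal to noise from triplicate slides.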 As to conditions: higher = more signal.
For assay [5], the target named is Neurogenic locus notch homolog protein 2 (Homo sapiens) (UniProt Q04721). As to the kind of experiment: small molecules binding Notch2 protein – biochemical, small-molecule microarray, 635 nm fluorescence, stem cell growth factors, primary screen (AID 1073). Particulars: higher = more signal.
Sequence of Neurogenic locus notch homolog protein 2 (Homo sapiens) (Q04721 whole entry, looked up, canonical isoform): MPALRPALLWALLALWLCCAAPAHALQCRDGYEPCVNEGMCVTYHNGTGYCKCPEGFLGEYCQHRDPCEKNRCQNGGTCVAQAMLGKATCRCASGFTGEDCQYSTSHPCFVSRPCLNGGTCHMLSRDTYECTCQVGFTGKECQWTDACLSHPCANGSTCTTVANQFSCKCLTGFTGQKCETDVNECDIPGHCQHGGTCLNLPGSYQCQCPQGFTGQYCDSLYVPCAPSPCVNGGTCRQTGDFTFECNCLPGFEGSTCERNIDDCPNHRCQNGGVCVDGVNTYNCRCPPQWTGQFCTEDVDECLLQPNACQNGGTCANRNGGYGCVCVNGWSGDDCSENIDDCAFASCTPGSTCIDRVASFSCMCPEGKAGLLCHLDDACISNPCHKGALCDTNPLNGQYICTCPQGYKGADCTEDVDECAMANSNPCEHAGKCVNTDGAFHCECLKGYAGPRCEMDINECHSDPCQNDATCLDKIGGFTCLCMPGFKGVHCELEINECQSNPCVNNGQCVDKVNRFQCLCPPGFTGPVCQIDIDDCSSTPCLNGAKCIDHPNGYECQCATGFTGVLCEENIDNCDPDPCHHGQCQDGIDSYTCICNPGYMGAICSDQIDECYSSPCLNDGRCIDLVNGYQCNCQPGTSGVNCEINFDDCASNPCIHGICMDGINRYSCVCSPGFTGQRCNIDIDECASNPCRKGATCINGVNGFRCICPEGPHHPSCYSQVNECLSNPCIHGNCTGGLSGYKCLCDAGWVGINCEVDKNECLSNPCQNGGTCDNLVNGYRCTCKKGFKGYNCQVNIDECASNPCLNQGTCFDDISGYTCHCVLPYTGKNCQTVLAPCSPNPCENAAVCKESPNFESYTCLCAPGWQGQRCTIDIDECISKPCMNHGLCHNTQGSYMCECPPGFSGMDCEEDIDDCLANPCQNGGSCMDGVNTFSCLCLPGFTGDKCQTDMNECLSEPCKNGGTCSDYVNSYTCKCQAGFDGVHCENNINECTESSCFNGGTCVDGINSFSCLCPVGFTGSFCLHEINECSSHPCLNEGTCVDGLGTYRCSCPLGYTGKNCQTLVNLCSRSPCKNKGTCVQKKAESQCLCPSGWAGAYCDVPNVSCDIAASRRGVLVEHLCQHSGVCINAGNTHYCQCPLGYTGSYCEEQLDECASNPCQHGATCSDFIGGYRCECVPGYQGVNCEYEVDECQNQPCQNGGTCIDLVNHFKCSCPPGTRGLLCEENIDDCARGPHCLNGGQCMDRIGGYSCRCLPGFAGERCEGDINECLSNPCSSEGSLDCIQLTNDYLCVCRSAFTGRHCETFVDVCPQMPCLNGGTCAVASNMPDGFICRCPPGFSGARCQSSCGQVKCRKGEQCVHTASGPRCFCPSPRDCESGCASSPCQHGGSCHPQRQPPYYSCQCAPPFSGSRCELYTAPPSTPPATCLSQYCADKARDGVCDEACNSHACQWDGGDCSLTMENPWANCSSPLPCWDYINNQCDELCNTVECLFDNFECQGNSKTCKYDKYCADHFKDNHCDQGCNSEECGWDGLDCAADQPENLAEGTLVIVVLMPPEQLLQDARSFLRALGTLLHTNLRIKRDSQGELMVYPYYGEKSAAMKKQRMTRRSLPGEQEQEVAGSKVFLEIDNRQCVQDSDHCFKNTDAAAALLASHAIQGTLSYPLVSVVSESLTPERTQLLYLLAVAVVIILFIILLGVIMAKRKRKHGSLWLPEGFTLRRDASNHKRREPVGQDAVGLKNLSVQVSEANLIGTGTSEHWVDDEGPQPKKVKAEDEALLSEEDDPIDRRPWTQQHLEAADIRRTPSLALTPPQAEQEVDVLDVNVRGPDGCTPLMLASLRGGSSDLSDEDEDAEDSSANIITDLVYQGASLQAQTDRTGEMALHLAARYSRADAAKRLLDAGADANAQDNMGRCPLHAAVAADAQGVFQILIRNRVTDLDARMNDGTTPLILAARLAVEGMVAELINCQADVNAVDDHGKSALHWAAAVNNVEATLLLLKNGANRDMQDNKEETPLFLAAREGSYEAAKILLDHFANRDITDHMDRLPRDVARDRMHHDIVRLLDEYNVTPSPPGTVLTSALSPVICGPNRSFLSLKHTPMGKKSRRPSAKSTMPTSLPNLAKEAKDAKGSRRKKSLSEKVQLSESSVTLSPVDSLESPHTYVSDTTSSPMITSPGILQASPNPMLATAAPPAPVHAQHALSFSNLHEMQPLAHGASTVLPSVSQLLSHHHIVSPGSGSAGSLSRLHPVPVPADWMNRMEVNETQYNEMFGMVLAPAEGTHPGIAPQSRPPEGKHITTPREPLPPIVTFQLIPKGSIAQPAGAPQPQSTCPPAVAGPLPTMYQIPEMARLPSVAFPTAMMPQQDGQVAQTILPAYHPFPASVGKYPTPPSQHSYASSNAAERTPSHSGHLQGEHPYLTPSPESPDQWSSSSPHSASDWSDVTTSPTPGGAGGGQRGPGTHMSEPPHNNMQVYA
Assay [6] has as its target Pro-neuregulin-1, membrane-bound isoform (Homo sapiens) (UniProt Q02297). As to the kind of experiment: small molecules binding neuregulin-1 protein – biochemical, small-molecule microarray, fluorescence 635/667, psychiatric disease protein project, primary screen (AID 1075).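 Further: score combines 667 nm spot fluorescence with signal to noise.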 As to conditions: NRG1 binding, 635 nm fluorescence, higher = more signal.
Assay [7] concerns Neuregulin-1 EGF-like domain. As to the kind of experiment: small molecules binding NRG1 EGF domain – biochemical, small-molecule microarray, 635 nm fluorescence, primary screen (AID 1081).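 Further: binding of the protein to compounds printed on small-molecule microarray slides.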 As to conditions: higher = more signal.
A short description of assay [8]: FRG1 expression reporter modulators in myotubes – cell-based, C2C12 myotubes, firefly/Renilla luciferase, luminescence, FRG1 inhibition for FSHD, primary screen (AID 1084). Particulars: FRG1 promoter luciferase, higher = more signal, called active from +8 up or from −8 down.
Assay [9] is described as follows: small molecules captured by biotinylated probe aFST – biochemical, small-molecule microarray, fluorescence 635/667, stem cell growth factor project, primary screen (AID 1086).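 Further: score merges 667 nm fluorescence with signal-to-noise of each printed compound spot.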 Particulars: higher = more signal.
The nature of assay [10]: binders of probe aHhip on microarray, primary screen, stem cell growth factor project, biochemical, small-molecule microarray, fluorescence 635/667 (AID 1087).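 Further: score merges spot fluorescence at 667nm with spot signal to noise ratio.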 As to conditions: higher = more signal.

Active and inactive are the calls of the source.

Sequence of Pro-neuregulin-1, membrane-bound isoform (Homo sapiens) (Q02297 whole entry, looked up, the tested form may be a part, canonical isoform): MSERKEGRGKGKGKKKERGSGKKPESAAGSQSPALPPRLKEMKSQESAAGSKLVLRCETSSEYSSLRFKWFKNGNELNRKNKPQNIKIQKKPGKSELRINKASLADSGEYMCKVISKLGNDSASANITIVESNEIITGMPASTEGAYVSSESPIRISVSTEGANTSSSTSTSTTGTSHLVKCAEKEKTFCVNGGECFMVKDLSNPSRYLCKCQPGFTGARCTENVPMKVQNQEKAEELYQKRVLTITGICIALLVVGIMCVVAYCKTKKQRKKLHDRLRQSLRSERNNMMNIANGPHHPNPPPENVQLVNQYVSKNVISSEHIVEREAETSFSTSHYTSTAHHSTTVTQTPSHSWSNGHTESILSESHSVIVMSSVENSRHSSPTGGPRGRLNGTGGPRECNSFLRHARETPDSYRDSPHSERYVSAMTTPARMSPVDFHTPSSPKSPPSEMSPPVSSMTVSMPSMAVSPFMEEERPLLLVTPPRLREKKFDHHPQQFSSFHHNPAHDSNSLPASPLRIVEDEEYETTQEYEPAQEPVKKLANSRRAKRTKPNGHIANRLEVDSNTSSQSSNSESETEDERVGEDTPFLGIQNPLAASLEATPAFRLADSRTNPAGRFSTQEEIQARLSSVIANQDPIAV

Turning to `CCOC(=O)C=Cc1cc([N+](=O)[O-])ccc1O`, the composite z-score in assay [1] was 0.36; in [2], -0.11; in assay [3], -0.159; in assay [4] it was -0.239; in assay [5] it was -1; in assay [6] it was -0.306. Further, the results for the composite z-score in [7], in assay [9] and in [10] were 0.358, -0.31 and 0.0044, respectively. Besides, the z-score in assay [8] is 2.07 (inactive).

Turning to `C[N+](C)(C)CCCC[C@@H]1NC(=O)[C@@H]2C[C@H](C(=O)NCCCCCN)[C@H](c3cccc(OCCO)c3)N2C1=O`, the composite z-score was 0.6 in assay [1]; 1.6 in assay [2]; -0.0253 in assay [3]; 0.506 in assay [4]; 1.14 in assay [5]; 2.15 in [6]. Also, the composite z-score in [7] came to 1.08; in [9], 0.877; in assay [10] it was 0.161. Besides, in assay [8], the z-score is -0.992 (inactive).

In the case of `CCCC=C(CCC)[C@@H](NS(=O)(=O)c1cccs1)c1ccc(C(=O)OC)cc1`, the composite z-score in assay [1] was 0.002; in assay [2], -0.0193; in assay [3] it was 0.0969; in assay [4], 0.646; in assay [5], 1.53; in assay [6] it was 1.94. The figures for the composite z-score in assay [7], in assay [9] and in [10] were 1.18, 0.969 and 0.398, respectively. Besides, in assay [8], the z-score was -3.86 (inactive).

For the molecule `C=CC[C@]1(C(=O)NCCCOC)N=C(c2ccc(OCCCO)cc2)O[C@H]1c1ccccc1N=[N+]=[N-]`, the composite z-score was 0.149 in assay [1]; -0.0693 in [2]; 0.119 in assay [3]; 0.751 in [4]; 1.39 in [5]; 0.94 in assay [6]. The composite z-score in assay [7] was 0.989; in assay [9], 1.18; in assay [10], -0.192. In assay [8], the z-score is 0.665 (inactive).

In the case of `CCCC#C[Si](O[C@H](CC)c1cn([C@H](CO)Cc2ccccc2)nn1)(C(C)C)C(C)C`, the composite z-score in assay [1] is -0.503; in assay [2], 0.236; in assay [3], -0.0856; in assay [4], 0.449; in assay [5], 0.769; in [6] it was 0.471. In addition, the values for the composite z-score in [7], in assay [9] and in assay [10] were 0.988, -0.0393 and -0.0003, respectively. For the same molecule, the z-score in assay [8] is 0.889 (inactive).

Turning to `CC(C)(C)OC(=O)CC[C@@]1(C(N)=O)N=C(c2ccc(OCCCO)cc2)O[C@@H]1c1ccccc1`, the composite z-score was 0.0075 in [1]; 1.93 in assay [2]; -0.0399 in assay [3]; 0.558 in assay [4]; 1.29 in [5]; 1.71 in assay [6]. Besides, the composite z-score is 1.24 in assay [7], 1.05 in assay [9] and -0.134 in assay [10]. Also, in assay [8], the z-score is 0.18 (inactive).

On to `COc1ccc(C(O)C2C=CC3C(=O)NC(=O)C3N2Nc2ccccn2)cc1` (stereo not given), for which the composite z-score in [1] was -0.0118; in assay [2], -0.765; in assay [3], 0.0143; in assay [4], 0.585; in [5] it was 0.891; in [6], 0.843. For the same molecule, the results for the composite z-score in assay [7], in assay [9] and in [10] were 0.844, 0.357 and -0.159, respectively. In assay [8], the z-score is 1 (inactive).

For the molecule `[N-]=[N+]=Nc1ccccc1C[C@]1(C(N)=O)N=C(c2ccc(OCCCO)cc2)O[C@H]1c1ccccc1`, the composite z-score in assay [1] stood at 0.235; in assay [2], 0.327; in [3], 0.0931; in assay [4] it was 0.373; in assay [5], 0.361; in [6] it was 1.82. Moreover, the composite z-score in [7] was 1.22; in [9], 0.85; in assay [10], -0.0237. In addition, the z-score in [8] is -3.01 (inactive).

As to `O=C1OCCC/C=C\[C@H]2OC34C=CCN(CCN5CCOCC5)C(=O)[C@H]3N(CCCO)C(=O)[C@@H]4C12` (stereo not given in full), the composite z-score is -0.0893 in [1]; 0.95 in assay [2]; -0.168 in [3]; -1.07 in [4]; -0.793 in assay [5]; 1.47 in assay [6]. Moreover, the values for the composite z-score in assay [7], in assay [9] and in [10] were 0.993, -0.209 and -0.216, respectively. Further, the z-score in assay [8] was 0.562 (inactive).

`Cc1ccc(S[C@]2(C(=O)NC(C)C)CC(=O)N(Cc3ccccc3Cl)[C@@H]2c2ccc(CO)cc2I)cc1`: the composite z-score in [1] is 0.319; in assay [2] it was -0.756; in assay [3], -0.223; in assay [4], -0.719; in [5] it was -1.31; in [6] it was 1.85. In addition, the results for the composite z-score in assay [7], in assay [9] and in [10] were 1.02, -0.377 and -0.0994, respectively. Moreover, in [8], the z-score is -1.42 (inactive).

Turning to `COc1ccc([Si](C)(C)[C@H]2[C@H](CC(=O)N3CCC[C@H]3CO)O[C@@]3(C(=O)N(Cc4cccc(N5C(=O)c6cccc7cccc5c67)c4)c4ccccc43)[C@@H]2C)cc1`, the composite z-score in assay [1] is -0.354; in [2], -0.0115; in assay [3], 0.0686; in assay [4] it was 0.483; in assay [5], 0.818; in [6], 1.77. Moreover, the composite z-score in [7] is 0.981; in assay [9], 0.305; in assay [10], 0.166. Also, the z-score in assay [8] was -4.24 (inactive).

Turning to `Cc1ccc(C(C)CC(O)C2C=CC3C(=O)N(C)C(=O)C3N2NC(=O)OC(C)(C)C)o1` (stereo not given), the composite z-score in assay [1] is -0.112; in [2], 0.6; in assay [3] it was 0.239; in [4] it was 0.687; in assay [5] it was 0.868; in assay [6], 1.67. The composite z-score is 0.883 in assay [7], 0.889 in assay [9] and -0.27 in [10]. In addition, in assay [8], the z-score is 0.385 (inactive).

Consider `C=C/C=C/[C@H]1C(=C)CN([C@@H](Cc2ccccc2)C(=O)OC)[C@@H]1[C@H](O)Cc1ccccc1`, for which the composite z-score in assay [1] was 0.042; in assay [2], -0.951; in assay [3], -0.203; in [4], -0.189; in assay [5], -1.06; in assay [6], -0.824. Moreover, the values for the composite z-score in assay [7], in assay [9] and in [10] were -0.5, -0.364 and -0.455, respectively. The z-score in [8] is -0.164 (inactive).

Regarding `CN1C(=O)C2C=CC(C(O)C3CC=CCC3)N(NC(=O)OC(C)(C)C)C2C1=O` (stereo not given), the composite z-score is -0.138 in [1]; 0.23 in assay [2]; 0.218 in [3]; 0.752 in [4]; 1.29 in assay [5]; 1.64 in assay [6]. Besides, the figures for the composite z-score in assay [7], in [9] and in assay [10] were 1.21, 0.879 and -0.0296, respectively. The z-score in assay [8] is 2.23 (inactive).

Consider `COC(=O)[C@@]1(Cc2ccc(F)cc2)[C@@H]2[C@@H](CC(=O)[C@H]2CC(=O)C(=O)N(C)C)CN1C(=O)c1ccccc1`, for which the composite z-score in assay [1] was 0.367; in [2], -0.178; in assay [3] it was 0.287; in [4], 0.855; in assay [5] it was 1.76; in assay [6] it was 1.3. For the same molecule, the values for the composite z-score in [7], in [9] and in assay [10] were 1.18, 2.33 and 0.33, respectively. In assay [8], the z-score is -0.439 (inactive).
